Screens: PubChem BioAssay, National Center for Advancing Translational Sciences (NCATS)
AMA1-RON2 inh = inhibitors of Plasmodium falciparum AMA1-RON2 interaction; AlphaScreen AMA1-biotinylated RON2 peptide binding; Potency, µM (highest dose often 58.2 µM), usual class: inhibitors; 360,000 compounds, 0.2% hits; AID 720542; further: nearly all actives have a fitted effect of over 45% in size
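AMA1 (3D7) with his tag at 25 nM final met compounds first, then biotinylated RON2 peptide at 25 nM; detection used donor plus acceptor beads, 10 µg/mL apiece, read by AlphaScreen after 30 min at room temperature.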
AmpC inh detg = AmpC beta-lactamase inhibition with detergent present; AmpC hydrolysis of nitrocefin, absorbance 480 nm, 0.01% Triton; Potency, µM (titrated, usually from 114 µM), hits mostly inhibitors; 370,000 compounds, 0.041% hits; AID 485294; further: nearly all actives have a fitted effect of over 25% in size
Target sequence (P00811 whole entry, looked up): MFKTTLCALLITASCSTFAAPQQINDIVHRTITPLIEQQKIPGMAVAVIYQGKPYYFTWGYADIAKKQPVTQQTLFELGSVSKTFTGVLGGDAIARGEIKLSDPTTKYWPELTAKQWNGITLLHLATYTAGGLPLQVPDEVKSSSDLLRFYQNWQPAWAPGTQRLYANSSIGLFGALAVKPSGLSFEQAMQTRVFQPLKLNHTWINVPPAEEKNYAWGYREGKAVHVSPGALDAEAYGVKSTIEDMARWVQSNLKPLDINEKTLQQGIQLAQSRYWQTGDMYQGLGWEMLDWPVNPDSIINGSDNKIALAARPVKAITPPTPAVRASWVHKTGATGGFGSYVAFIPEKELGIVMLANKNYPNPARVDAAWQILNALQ
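AmpC (5.3 nM in the dispensed reagent) in 20 mM phosphate pH 7.0 with 0.01% (detergent screen) or 0.0001% Triton X-100 was preincubated with compounds for 15 min at room temperature. Nitrocefin was then added from an 800 uM solution, and hydrolysis was followed at 480 nm.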
SARS PLpro yeast-1 = SARS-CoV PLP inhibition in yeast | S. cerevisiae expressing SARS-CoV PLpro, growth rescue | Potency, µM (doses to about 32.9 µM), hits mostly activators | 330,000 compounds, 0.19% hits; calls by dose curve; further: nearly all actives have a fitted effect of over 55% in size
AmpC no deterg = AmpC beta-lactamase inhibition without detergent; AmpC nitrocefin hydrolysis, absorbance 480 nm, 0.0001% Triton; 330,000 compounds, 0.52% hits; Potency, µM (titrated, usually from 57.1 µM), actives largely listed as inhibitors; further: nearly all actives have a fitted effect of over 20% in size
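20 mM phosphate pH 7.0 + 0.01% (detergent screen) or 0.0001% Triton X-100; 5.3 nM AmpC reagent; cpd preinc 15 min RT; nitrocefin (800 uM stock) to start; A480 q20 s × 4 min; Activity was normalised to no-enzyme and no-compound control wells.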
Vaccinia Venus = vaccinia inhibition (Venus reporter) | 330,000 compounds, 0.46% hits | Vaccinia virus Venus reporter expression, fluorescence | Potency, µM (doses to about 36.5 µM), usual class: inhibitors; calls by dose curve; tested in A549 cells; further: nearly all actives have a fitted effect of over 30% in size
Vaccinia mCherry = inhibitors of vaccinia virus infection (mCherry reporter signal); Vaccinia virus mCherry reporter infection, fluorescence; Potency, µM (titrated, usually from 36.5 µM), hits mostly inhibitors; 310,000 compounds, 0.63% hits; AID 720579; calls by dose curve; tested in A549 cells; further: nearly all actives have a fitted effect of over 35% in size
SARS PLpro yeast-2 = Rescues yeast growth by inhibiting SARS-CoV PLpro; shares compounds with SARS PLpro yeast-1; yeast expressing SARS-CoV PLpro, growth phenotype rescue; calls only; 1,000 compounds, 19% hits; AID 652038; call rule not given here
Numbers stand for hits; [ ] = another dose, or the depositor's remark. In the library only some 1.4% were active in any assay of this set; here they are far more common. Unless noted, the call rests on the fitted dose curve; in most records, active means well fitted curve in the direction sought with a large enough effect; inconclusive means small, poorly fitted or top-dose-only effect, or another doubt; inactive means no such curve, though single readings can be large; an effect the other way counts as inactive or inconclusive.

`Cc1cnc(SCc2ccccn2)nc1C1CCCN(C(=O)c2ccc3c(c2)OCCO3)C1` (stereo not drawn) gave Vaccinia Venus inactive and Vaccinia mCherry inactive.
Screening Clc1cccc(N2CCN(Cc3nc(-c4ccccc4)no3)CC2)c1 returned AMA1-RON2 inh inactive, AmpC inh detg inconclusive, SARS PLpro yeast-1 inactive and AmpC no deterg 10µM.
Screening O=C(/C=C/c1ccc(F)cc1)NCCc1ccc2c(c1)OCCO2 returned AMA1-RON2 inh inactive, AmpC inh detg inconclusive, SARS PLpro yeast-1 4µM, AmpC no deterg inactive, Vaccinia Venus inactive, Vaccinia mCherry inactive and SARS PLpro yeast-2 inactive.
CC(C)(C)N(Cc1ccccc1)C(=O)COC(=O)C1CCCCC1 was read as AMA1-RON2 inh inactive, SARS PLpro yeast-1 3.2µM, AmpC no deterg inactive, Vaccinia Venus inactive, Vaccinia mCherry inactive and SARS PLpro yeast-2 inactive.
For CC(C)Cc1nc2cc(NS(=O)(=O)N(C)C)cc(C(=O)N3CCc4ccccc4C3)c2n1C the results were Vaccinia Venus inactive and Vaccinia mCherry inactive.
Screening Cc1cc(C)n2nc(CC(=O)NC3CCCCCCC3)nc2n1 returned AMA1-RON2 inh inactive, AmpC inh detg inactive, SARS PLpro yeast-1 inactive and AmpC no deterg inactive.
Cc1ccc(NC(=O)CSc2ncccc2C(=O)Oc2cccc([N+](=O)[O-])c2)cc1Cl was read as AMA1-RON2 inh inactive, AmpC inh detg inactive, SARS PLpro yeast-1 inconclusive, AmpC no deterg inconclusive, Vaccinia Venus inactive, Vaccinia mCherry inactive and SARS PLpro yeast-2 inactive.
Screening Cc1ccc2cccc(NC(=O)c3ccc(-c4cc(Cl)ccc4Cl)o3)c2n1 returned AmpC inh detg inactive, Vaccinia Venus inactive and Vaccinia mCherry inactive.
CN1CCN(Cc2cc(Cl)c3cccnc3c2OC(=O)c2cccs2)CC1 was read as AMA1-RON2 inh inactive, AmpC inh detg inactive, SARS PLpro yeast-1 11.2µM, AmpC no deterg inactive, Vaccinia Venus inconclusive, Vaccinia mCherry 11.2µM and SARS PLpro yeast-2 inactive.
`O=C(CC(NC(=O)c1ccccc1)c1ccccc1)Nc1cccc2ccccc12` (stereo not drawn) gave AMA1-RON2 inh inactive, AmpC inh detg inactive, SARS PLpro yeast-1 inconclusive, AmpC no deterg inactive, Vaccinia Venus inactive, Vaccinia mCherry inactive and SARS PLpro yeast-2 inactive.
COC(=O)c1ccc(N2CCN(CCNC(=O)Nc3ccc(OC)cc3)CC2)cc1 was read as AMA1-RON2 inh inactive, AmpC inh detg inconclusive, SARS PLpro yeast-1 inconclusive, AmpC no deterg inactive and SARS PLpro yeast-2 inactive.
For Cc1cc(Cl)ccc1NC(=S)Nc1ccccn1 the results were AMA1-RON2 inh inactive, AmpC inh detg inactive, SARS PLpro yeast-1 5µM, AmpC no deterg inactive and SARS PLpro yeast-2 active.
Screening Cn1c(C(=O)NCc2ccccc2F)cc2oc3ccccc3c21 returned AmpC inh detg inactive, Vaccinia Venus inactive and Vaccinia mCherry inconclusive.
For CCN(CC(=O)Nc1cc(C)nn1-c1nc(C)cc(C)n1)Cc1ccccc1 the results were AMA1-RON2 inh inactive, AmpC inh detg inactive, SARS PLpro yeast-1 inconclusive, AmpC no deterg inactive, Vaccinia Venus inactive, Vaccinia mCherry inactive and SARS PLpro yeast-2 inactive.
For C/C(=N\NC(=O)CN1CCN(S(=O)(=O)c2ccc(C)cc2)CC1)c1cccnc1 the results were AMA1-RON2 inh inactive[2.32 µM], AmpC inh detg inactive, SARS PLpro yeast-1 3.16µM, AmpC no deterg inactive, Vaccinia Venus inconclusive, Vaccinia mCherry inconclusive and SARS PLpro yeast-2 inactive.
Nc1ncnc2c1[nH]c(=S)n2C1OC(CO)C(O)C1O (stereo not drawn) was read as Vaccinia Venus inactive and Vaccinia mCherry inactive.
For O=C(Nc1ccccc1Cl)c1cccc(COc2cc(Cl)ccc2Cl)c1 the results were AMA1-RON2 inh inactive, AmpC inh detg inactive, SARS PLpro yeast-1 inconclusive, AmpC no deterg inactive, Vaccinia Venus inactive, Vaccinia mCherry inactive and SARS PLpro yeast-2 inactive.
Screening CCc1ccc2oc(-c3ccc(C)c(NC(=O)COc4ccc(Cl)cc4)c3)nc2c1 returned Vaccinia Venus inactive and Vaccinia mCherry inactive.
